HT1080NT lethal: kills 2HG-producing HT-1080-NT fibrosarcoma cells; AID 686970; HT-1080-NT fibrosarcoma viability, CellTiter-Glo ATP luminescence, 48 h; Potency, µM (series often up to 46.1 µM), actives largely listed as cytotoxic; hit rate 1.6% among 360,000;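 also: NT is the 2HG producing partner of a matched IDH1 knockdown line; nearly all actives have a fitted effect of over 55% in size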
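Fibrosarcoma NT cells, 750 per well in 5% FBS RPMI, were exposed to compound for 48 hours. Viability: CellTiter-Glo luminescence.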
DT40 TDP1 CPT: DT40-hTDP1 cell growth loss with CPT | chicken DT40 Tdp1-/-;hTDP1 cells + 20 nM CPT, ATP luminescence, 48 h | Potency, µM (doses to about 46.2 µM), usual class: inhibitors | hit rate 12% among 420,000 | AID 686979; also: nearly all actives have a fitted effect of over 55% in size
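Cell growth measured by CellTiter-Glo luminescence after a minimum 48 h, 37 C compound exposure with 20 nM CPT in Tdp1-knockout DT40 cells stably expressing hTDP1, seeded 400/well; qHTS titration format.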
HT1080 IDH1KD tx: kills HT-1080 cells with IDH1 knockdown; HT-1080 IDH1 knockdown viability, ATP luminescence, 48 h; Potency, µM (highest dose often 46.1 µM), usual class: cytotoxic; hit rate 2% among 360,000; AID 686971
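Assay cells: HT-1080 with IDH1 knockdown, 750 per well, RPMI/5% FBS. Exposure: 48 h at 37 °C following 2 h pre-incubation. Read: CellTiter-Glo luminescence; fitted concentration-response, curve class assigned.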
HepG2 viability: HepG2 cytotoxicity, counter-screen for TGF-b inhibitors; Potency, µM (titrated, usually from 46.1 µM), usual class: cytotoxic; HepG2 CAGA-GFP viability, ATP luminescence, 18 h; hit rate 0.76% among 410,000
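CellTiter-Glo luminescence gave cytotoxicity after 18 hours at 37 degrees C. The cells were HepG2 CAGA-GFP in 1% FBS DMEM, stimulated with 500 pg/mL TGF-beta after compound addition. %Activity was normalised to no-cell wells (complete cell-killing) and DMSO (no toxicity), and curves were fitted and classified.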
TGFb inhibitor: TGF-b pathway inhibition. HepG2 CAGA-GFP TGF-b/SMAD3 reporter, GFP fluorescence, 18 h; TGF-beta stimulated, 500 pg/mL final. Potency, µM (highest dose often 46.1 µM), hits mostly inhibitors. hit rate 1.2% among 410,000. AID 588855; also: nearly all actives have a fitted effect of over 65% in size
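HEPG2 CAGA-GFP, 1000 cells/well; 2 h settle, 37 C; cpd via pin tool; TGF-b 500 pg/mL final; 18 h, 37 C; GFP imaging ex488/em500-530; %Activity normalised to -TGF-b and +DMSO controls; CRC fit, curve class.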
DT40 TDP1 no CPT: qHTS for Inhibitors of human tyrosyl-DNA phosphodiesterase 1 (TDP1): qHTS in cells in absence of CPT; DT40 Tdp1-/- hTDP1 cells, no CPT, ATP luminescence, 48 h; Potency, µM (series often up to 46.2 µM), usual class: inhibitors; hit rate 15% among 420,000; also: nearly all actives have a fitted effect of over 55% in size
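Growth of hTDP1-complemented DT40 Tdp1-knockout cells is measured by ATP luminescence after at least 48 hr compound exposure at 37 °C, with DMSO substituting for the 20 nM CPT used in the parallel screen.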
Hits are given with their value; n = inactive; u = inconclusive; x = no result shown; [ ] = remark or other dose. In the library only some 17% were active in any assay of this set; here they are far more common. Calls follow the shape of the dose curve; as a rule, active = well fitted curve in the direction sought with a large enough effect; inconclusive = small, poorly fitted or top-dose-only effect, or another doubt; inactive = no such curve, though single readings can be large; an effect the other way counts as inactive or inconclusive.

SMILES	HT1080NT lethal	DT40 TDP1 CPT	HT1080 IDH1KD tx	HepG2 viability	TGFb inhibitor	DT40 TDP1 no CPT
CC1CN(C(=O)Nc2ccc(C(=O)NCCc3ccccc3Cl)cc2)c2ccccc2S1 (configuration not stated)	x	23µM	x	n	n	21µM
CC1CC(C)CN(c2nc3c(c(=O)n(C)c(=O)n3C)n2CCSc2nc3ccccc3o2)C1 (configuration not stated)	n	18µM	n	n	n	15µM
CC(C)c1ccc(N(C(=O)C(F)(F)F)C(C(=O)NC2CCCCC2)c2ccncc2)cc1 (configuration not stated)	n	n	n	n	n	n
CCOC(=O)N1CCC(N2Cc3cccc(C(=O)Nc4ccc(N(CC)CC)cc4C)c3C2=O)CC1	n	u	n	n	n	16µM
Cc1ccc(SCC(Cc2ccccc2)N2CCN(CCc3ccccc3)CCC2=O)cc1 (configuration not stated)	x	x	x	n	u	x
Cc1c(C(=O)Nc2ccc3nc(N4CCOCC4)sc3c2)oc2ccccc12	n	26µM	n	n	u	u
CCOC(=O)N1CCN(C(=O)COc2cccc3c2CCN(Cc2ccccc2C)C3=O)CC1	n	u	n	n	n	u
COc1cccc(Oc2ccc(C(F)(F)F)cc2NC(=O)CCc2nc3ccccc3c(=O)[nH]2)c1	n	16µM	n	n	u	18µM
CN(CC(=O)Nc1ccccc1C(=O)NC1CC1)Cc1cccs1	n	n	n	n	n	n
COc1ccc(CCn2c(-c3ccco3)nc3ccccc3c2=O)cc1OC	n	2.6µM	u	n	n	2.6µM
Cc1cc(SCC(=O)Nc2nsc(-c3ccc(C(C)(C)C)cc3)n2)nc2ccccc12	x	u	x	n	u	n
Cc1ccc(NC(=O)NCc2cccn2Cc2ccccc2)cc1F	x	n	x	n	n	n
CC[n+]1c(/C=C(/C)SC)sc2ccccc21	n	4.61µM	n	n	n	5.17µM
O=C([C@@H]1C[C@@H](Sc2nc3ccccc3[nH]2)CN1CC1CCCCC1)N1CCOCC1	x	n[9.04 µM]	x	x	x	n
COc1ccc(C(C)=O)cc1CSc1nc2ccccc2c(=O)n1-c1ccccc1C	n	18.4µM	n	n	n	20.6µM
Cc1cc(C)nc(SCCn2c(N3CCCCC3)nc3c2c(=O)n(C)c(=O)n3C)n1	n	n	n	n	n	n
Cc1cc(/C=C2\SC(=Nc3ccccc3)NC2=O)c(C)n1-c1ccc(S(N)(=O)=O)cc1	7.3µM	5.2µM	5.2µM	n	13µM	2.6µM
COc1ccc(C(=O)Nc2ccc3oc(-c4cc(Cl)ccc4Cl)nc3c2)cc1Br	x	n	x	n	n	n
O=C(CSc1ncnc2c1cnn2-c1ccc(F)cc1)NCC1CCCO1 (configuration not stated)	n	u	n	n	n	u
CC1CCN(CCCCOc2ccc(C(C)(C)C)cc2)CC1	n	23µM	n	n	n	u
COc1cccc(C(=O)Oc2c(CN3CCOCC3)cc(Cl)c3cccnc23)c1	u	0.73µM	12µM	n	u	0.82µM
COc1ccc(C2CC(=O)c3c([nH]c(C(=O)OC4CCCC4)c3C)C2)cc1OC (configuration not stated)	x	n	x	n	n	n
COc1ccc(/C=C(/NC(=O)c2ccc([N+](=O)[O-])cc2)C(=O)NCCCN(C)C)cc1	n	n	n	n	n	n

Source: PubChem (National Center for Advancing Translational Sciences (NCATS))
